AMA1 RON2 block: qHTS for Inhibitors of AMA1-RON; Towards Development of Antimalarial Drug Lead: Primary Screen | Plasmodium falciparum AMA1 (3D7) - RON2 peptide interaction | AID 720542, 2013 | Potency, µM (doses to about 58.2 µM), most hits filed as inhibitors | AlphaScreen AMA1-biotinylated RON2 peptide binding | 360,000 tested, 0.2% active; further: nearly all actives have a fitted effect of over 45% in size
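AMA1 (3D7) with his tag at 25 nM final met compounds first, then biotinylated RON2 peptide at 25 nM; detection used donor plus acceptor beads, 10 µg/mL apiece, read by AlphaScreen after 30 min at room temperature.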
CHX counter: Cycloheximide Counterscreen for Small Molecule Inhibitors of Shiga Toxin; cell reporter, cycloheximide protein synthesis inhibition counterscreen; max response, %; 300,000 tested, 12% active; AID 2314, 2010; in the data active means max response mostly above about 13%, no sharp cut-off; inactive means mostly below about 14%; further: read at 38.3 µM for the half of the compounds with a filed dose
Shiga toxin inh: A qHTS for Small Molecule Inhibitors of Shiga Toxin; 290,000 tested, 9.2% active; Vero cells, Shiga toxin protein synthesis inhibition reporter; inhibition, % at 38.7 µM; AID 2315, 2010; in the data active means inhibition mostly above about 28%, no sharp cut-off; inactive means mostly below about 43%
Pf growth 48h: Primary qHTS for delayed death inhibitors of the malarial parasite plastid, 48 hour incubation; 310,000 tested, 5.9% active; Potency, µM (top dose mostly 28.7 µM), actives largely listed as inhibitors; AID 504832, 2011; P. falciparum luciferase growth in erythrocytes, 48 h
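A one-generation exposure of luciferase-tagged malaria parasites in RPMI 1640/Albumax erythrocyte culture, 37 C and 5% CO2. Inhibition is inferred from decreased luminescence after adding detection reagent.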
HCV inhibitor: qHTS Assay for Inhibitors of Hepatitis C Virus (HCV); Potency, µM (titrated, usually from 41.8 µM), most hits filed as inhibitors; Huh7.5.1 HCVcc-Cre infection, luciferase reporter, 44 h; 340,000 tested, 3.4% active
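HCVcc-Cre virus at an moi near 0.5 was added right after compound to cells cultured 4 h from seeding (1,000 cells/well). Luciferase activity was determined 44 h later, 15 min after substrate addition at RT.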
Pf growth 96h: Primary qHTS for delayed death inhibitors of the malarial parasite plastid, 96 hour incubation. P. falciparum luciferase reporter growth, 96 h. Potency, µM (series often up to 28.7 µM), hits mostly inhibitors. 320,000 tested, 6.9% active. AID 504834, 2011
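96 h incubation, 37 C, 5% CO2, of luciferase-reporter P. falciparum-infected RBCs (2% hematocrit, 0.05% parasitemia final) with test compounds; endpoint luminescence.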
Large screens that a line does not name were inactive. This is a sample that favours compounds with a hit; in the whole collection about 21% have one here. Unless noted, the call rests on the fitted dose curve; in most records, active means well fitted curve in the direction sought with a large enough effect; inconclusive means small, poorly fitted or top-dose-only effect, or another doubt; inactive means no such curve, though single readings can be large; an effect the other way counts as inactive or inconclusive.

COc1ccc(CNS(=O)(=O)c2cc(CN3C(=O)c4cccnc4C3=O)ccc2OC)cc1	Pf growth 96h 14.7µM
CCC(=O)NC(=S)Nc1ccc(NC(=O)c2ccccc2[N+](=O)[O-])cc1	HCV inhibitor inconclusive
Cc1cc[n+](C(C)C(=O)c2ccc(-c3ccccc3)cc2)cc1 (stereo not drawn)	Pf growth 48h 1.2µM, HCV inhibitor inconclusive
C#CCN(Cc1ccco1)C(=O)c1cc(COc2ccc(F)cc2Cl)on1	Shiga toxin inh 47.5, Pf growth 48h inconclusive
O=C(Nc1ccc2nn(-c3ccccc3)nc2c1)c1ccco1	CHX counter 46.6, Shiga toxin inh 72.1, HCV inhibitor inconclusive, Pf growth 96h inconclusive
COc1cc2c(cc1OC)CN(CC(=O)Nc1cccc(C)c1)CC2	Pf growth 48h inconclusive
COc1ccc(NC(=O)CN2C(=O)COc3ccc(S(=O)(=O)N4CCCCCC4)cc32)cc1	HCV inhibitor inconclusive, Pf growth 96h 10µM
COC(=O)c1oc2ccccc2c1NC(=O)c1ccccc1O	Pf growth 48h 10.4µM, HCV inhibitor inconclusive
Oc1cccc(/C=N/NP(=S)(c2ccccc2)c2ccccc2)c1	CHX counter 13.9 (no result: Pf growth 48h)
COc1ccc(Nc2nccc(-c3ccc(C#N)cc3)n2)cc1	Pf growth 96h 5.9µM
Cc1cccc(/C=C/C(=O)c2cc(Br)ccc(=O)c2O)c1	AMA1 RON2 block inconclusive, Pf growth 48h inconclusive, HCV inhibitor 14µM (no result: Pf growth 96h)
COc1cccc(NC(=O)CN(C)C(=O)CCCc2nc3ccccc3s2)c1	Pf growth 96h inconclusive (no result: CHX counter, Shiga toxin inh)
O=C(COc1ccc([N+](=O)[O-])cc1Cl)N1CCc2ccccc21	none (no result: CHX counter, Shiga toxin inh, Pf growth 48h, Pf growth 96h)
CCc1cccc(CC)c1N1C(=O)C2=C(SCCCS2)C1=O	none (no result: CHX counter, Shiga toxin inh, Pf growth 48h, HCV inhibitor, Pf growth 96h)
CCOC(=O)N1CCN(Cc2nc(N)nc(Nc3ccc(Cl)cc3)n2)CC1	CHX counter 14, Pf growth 96h inconclusive
COc1ccc(N)c2c1C(=O)c1ccccc1C2=O	AMA1 RON2 block inconclusive, CHX counter 51, Shiga toxin inh 60, HCV inhibitor inconclusive, Pf growth 96h inconclusive
Nc1c(Cl)ncnc1N1CCCC1	Pf growth 96h inconclusive
Cc1nc(Nc2cccc(C(F)(F)F)c2)nc2c1C(=O)CC(C)C2 (stereo not drawn)	none (no result: Pf growth 96h)
COC(=O)c1ccc(S(=O)(=O)c2ccc(Cl)cc2)c(N)c1	none
CCN(CC(=O)NCc1cccs1)C(=O)C(c1ccccc1)c1ccccc1	none
CCOc1ccc(CNS(=O)(=O)c2cc(CN3C(=O)c4cccnc4C3=O)ccc2OC)cc1	Pf growth 96h inconclusive
CCC(=O)Nc1ccc(SC#N)cc1C	none (no result: Pf growth 48h)
O=C(Nc1cccc(C(F)(F)F)c1)c1ccco1	CHX counter 11.5, HCV inhibitor 10µM
COc1ccc(-n2ncc3c(N(C)C4CCCCC4)ncnc32)cc1	CHX counter 44.7, Shiga toxin inh 73.7
Cc1nn(C)c(Cl)c1C(=O)NCC(=O)Nc1ccc(C(C)C)cc1	Pf growth 48h inconclusive
CS(=O)(=O)c1ccccc1C(=O)Nc1cccc(-c2nc3ccccc3o2)c1	CHX counter 23, HCV inhibitor 11µM
C#CC(CC)(CC)NC(=S)Nc1ccc(S(N)(=O)=O)cc1	CHX counter 12, Shiga toxin inh 44
Cc1ccc(-c2nnnn2-c2ccc(C)cc2)cc1	none
Cc1ccc(NC(=O)c2ccc(NCCCN3CCC(C)CC3)c([N+](=O)[O-])c2)cc1F	Pf growth 48h 1.2µM, HCV inhibitor inconclusive
O=C1c2ccccc2C(=O)N1CCc1ccccn1	CHX counter 16
Cc1ccc2nc(N3C(=O)C(O)=C(C(=O)c4ccc(C)o4)C3c3cccc(O)c3)sc2c1 (stereo not drawn)	CHX counter 31, Shiga toxin inh 63
O=C(CN1C(=O)COc2ccccc21)N1CCN(C2CCCCC2)CC1	none
Cc1cc(C)n(-c2ccc(Cl)c(C(=O)Nc3ccc(-c4nnc5n4CCCCC5)cc3)n2)n1	Pf growth 48h inconclusive, HCV inhibitor inconclusive, Pf growth 96h 8.28µM
COc1cc(OC)cc(-c2c(C#Cc3ccsc3)c3cc(-c4cc(OC)c(OC)c(OC)c4)ccc3n2C)c1	none (no result: CHX counter, Shiga toxin inh, Pf growth 48h, Pf growth 96h)
COc1ccccc1NC(=O)CSc1nnc(-c2ccco2)n1N	none
COc1cccc(C(=O)Nc2nnc(-c3cccs3)o2)c1	CHX counter 33 (no result: Pf growth 48h)
CCOc1ccc(C(=O)Nc2ccccc2OC(F)F)cc1	Shiga toxin inh 65, Pf growth 96h inconclusive
COc1cc(CN2CCc3ccc(NC(=O)CCc4ccccc4OC)cc3C2)ccc1O	Pf growth 48h 5.22µM, HCV inhibitor inconclusive
CCOC(=O)c1ccc(C(=O)NNC(=O)C2CC=CCC2)cc1 (stereo not drawn)	none (no result: CHX counter, Shiga toxin inh, Pf growth 48h, Pf growth 96h)
Cc1cc(C(=O)CSc2nnnn2-c2ccccc2)c(C)n1CCc1ccccc1	none (no result: Pf growth 48h)
O=C(NNC(=O)c1ccc2c(c1)OCO2)NC12CC3CC(CC(C3)C1)C2	none
NS(=O)(=O)c1ccc(S(=O)(=O)N(Cc2ccccc2F)CC2CCCO2)cc1 (stereo not drawn)	Pf growth 48h inconclusive, Pf growth 96h 13µM
CCC(=O)Nc1ccc(C(=O)NNC(=O)C(c2ccccc2)c2ccccc2)cc1	Pf growth 96h inconclusive
Cc1ccc(Nc2ccc(S(=O)(=O)N3CCOCC3)cc2[N+](=O)[O-])cc1C	AMA1 RON2 block inconclusive, HCV inhibitor 17.8µM, Pf growth 96h inconclusive
CNC(=O)COc1ccc(Nc2nnc(-c3ccc(C)c(S(N)(=O)=O)c3)c3ccccc23)cc1	Pf growth 48h inconclusive
Cc1ccc(NC(=O)CN2C(=O)C(=O)N(C3CCCC3)C2=O)c(Cl)c1	Pf growth 96h inconclusive (no result: CHX counter, Shiga toxin inh)
COc1cccc(NC(=O)C2CCN(C(=O)[C@@H]3Cc4ccccc4CN3)CC2)c1	CHX counter 38, Pf growth 48h inconclusive, Pf growth 96h inconclusive
COc1cc(OC)cc(C(=O)Nc2ccc(S(=O)(=O)N3CCOCC3)cc2)c1	Pf growth 48h inconclusive
CC1CCc2nc3sc4c(c3c(N)c2C1)CCCC4 (stereo not drawn)	CHX counter 33.3, Shiga toxin inh 56.3, HCV inhibitor inconclusive
CC(C)NC(=O)C1C(c2ccc(C(F)(F)F)cc2)=Nc2ccccc2N1C(=O)c1cc2ccccc2[nH]1 (stereo not drawn)	none (no result: CHX counter, Shiga toxin inh, Pf growth 48h, HCV inhibitor, Pf growth 96h)
CC1CCCN(C(=O)COc2ccc3c(c2)OCO3)C1 (stereo not drawn)	CHX counter 48, Shiga toxin inh 64
